The list is not random: actives were taken first. Their share in the collection is about 2.9%.
LYPLA2 inh: LYPLA2 inhibitors, primary screen, counter-screen for PME1 inhibitor project, biochemical, fluorescence polarization, FP-Rh probe ABPP; hit rate 0.38% among 320,000; AID 2177, 2009; Acyl-protein thioesterase 2 (Homo sapiens), O95372; inhibition, % at 5.9 µM; recombinant LYPLA2;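 active means inhibition above the screen-wide mean plus 3 SD, limit set per campaign, cut at about 26% in these data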;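 further: 0% = LYPLA2 with DMSO and 100% = wells lacking LYPLA2 enzyme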
Target sequence (O95372 whole entry, looked up): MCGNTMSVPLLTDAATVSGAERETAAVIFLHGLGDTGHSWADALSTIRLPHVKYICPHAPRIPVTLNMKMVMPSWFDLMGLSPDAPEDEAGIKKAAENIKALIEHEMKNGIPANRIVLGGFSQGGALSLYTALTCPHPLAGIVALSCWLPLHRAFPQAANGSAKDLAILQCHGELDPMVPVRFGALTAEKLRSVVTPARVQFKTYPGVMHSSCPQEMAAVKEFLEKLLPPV
pPAFAH FP inh: pPAFAH enzyme inhibitors, primary screen, biochemical, fluorescence polarization, human | inhibition, % at 3.39 µM | AID 463082, 2010 | hit rate 1.5% among 330,000 | Platelet-activating factor acetylhydrolase (Homo sapiens), Q13093 | recombinant pPAFAH, FP-rhodamine probe fluorescence polarization;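 active means inhibition above the mean inhibition across the screen plus 3 SD, cut at about 25% in these data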;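 further: inhibitors block binding of the rhodamine activity-based probe so polarization drops; 0% = enzyme with DMSO and 100% = wells lacking pPAFAH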
PAFAH1B3 FP inh: PAFAH1B3 enzyme inhibitors, primary screen, biochemical, fluorescence polarization, human. recombinant PAFAH1B3, FP-rhodamine probe. AID 492972, 2010. inhibition, % at 3.39 µM. hit rate 0.28% among 340,000;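 active means inhibition above the screen-wide average of all tested compounds plus 3 SD, cut at about 25% in these data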;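 further: 0% = enzyme with DMSO only and 100% = wells lacking PAFAH1B3 protein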
Target sequence (Q15102 whole entry, looked up): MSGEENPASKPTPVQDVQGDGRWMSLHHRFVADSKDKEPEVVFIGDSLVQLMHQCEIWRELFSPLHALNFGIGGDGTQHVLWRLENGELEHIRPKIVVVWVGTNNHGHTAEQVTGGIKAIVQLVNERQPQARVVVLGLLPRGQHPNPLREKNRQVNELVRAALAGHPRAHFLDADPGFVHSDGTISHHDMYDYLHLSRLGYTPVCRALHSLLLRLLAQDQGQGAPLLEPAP
PAFAH1B2 inh: PAFAH1B2 enzyme inhibitors, primary screen, biochemical, fluorescence polarization, human | hit rate 1.2% among 340,000 | AID 492953, 2010 | inhibition, % at 3.39 µM | recombinant PAFAH1B2, FP-rhodamine activity probe;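 active means inhibition above the mean of all tested compounds plus 3 SD, cut at about 24% in these data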;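 further: 0% = enzyme with DMSO and 100% = wells lacking PAFAH1B2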
PAFAH2 inh: PAFAH2 enzyme inhibitors, primary screen, biochemical, fluorescence polarization, human. Platelet-activating factor acetylhydrolase 2, cytoplasmic (Homo sapiens), Q99487. recombinant PAFAH2, FP-rhodamine activity probe. inhibition, % at 3.39 µM. hit rate 0.99% among 340,000;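 active means inhibition above the mean over all tested compounds plus 3 SD, cut at about 30% in these data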;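 further: inhibitors block probe labeling of enzyme so polarization drops; 0% = enzyme with DMSO and 100% = wells lacking PAFAH2 protein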
LYPLA1 counter: LYPLA1 inhibitors, primary screen, counter-screen for PME1 inhibitor project, biochemical, fluorescence polarization, FP-Rh probe ABPP; Acyl-protein thioesterase 1 (Homo sapiens), O75608; recombinant LYPLA1; inhibition, % at 5.9 µM; hit rate 0.16% among 320,000;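 active means inhibition above the mean of all tested compounds plus 3 SD, set per campaign, cut at about 14% in these data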;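 further: inhibitors block serine hydrolase probe labeling of LYPLA1 so polarization falls; 0% = enzyme with DMSO and 100% = wells lacking LYPLA1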
pPAFAH FP conf: pPAFAH (PLA2G7) enzyme inhibitors, confirmation, biochemical, fluorescence polarization, human; shares compounds with pPAFAH FP inh; inhibition, % at 3.39 µM; recombinant pPAFAH, FP-Rh probe fluorescence polarization; hit rate 72% among 2,300;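 active means mean inhibition of the triplicate above the hit cutoff set for the earlier primary screen, cut at about 25% in these data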;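 further: 0% = enzyme with DMSO and 100% = wells lacking pPAFAH enzyme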
Active calls of the source: *; · = no result given.

SMILES | LYPLA2 inh | pPAFAH FP inh | PAFAH1B3 FP inh | PAFAH1B2 inh | PAFAH2 inh | LYPLA1 counter | pPAFAH FP conf
Cc1cccc(/C=C2/Sc3ccc(C(=O)NCCN4CCCC4)cc3NC2=O)c1 | -10 | 9 | 0 | 0 | -16 | -9 | ·
CC(C)c1[nH]nc2c1C(C1C=CCCC1)C(C#N)=C(N)O2 (stereo unspecified) | 1 | -2 | 2 | 17 | 5 | -2 | ·
Cc1c(O)ccc(/C=N/Nc2nc(-c3cccnc3)nc3ccccc23)c1O | -23 | 42* | 30* | 11 | -16 | -17 | 46*
O=C(Nc1ccccc1)Nc1ncc([N+](=O)[O-])s1 | · | · | 0 | 4 | 9 | · | ·
C=CCN1CN(Cc2ccco2)CNC1=S | -7 | -10 | 1 | 2 | -2 | -5 | ·
O=C(Nc1nc2c(s1)CN(Cc1ccccc1)CC2)c1c(F)cccc1F | -16 | 62* | -1 | -4 | -7 | -7 | 2
COc1cc([N+](=O)[O-])cc(/C=N/NC(=O)C(C)Nc2cccc3ccccc23)c1O (stereo unspecified) | 7 | 40* | 14 | 8 | 2 | 3 | 59*
O=C(COC(=O)c1ccc(F)cc1Cl)Nc1cccc(S(=O)(=O)N2CCOCC2)c1 | -1 | 4 | -3 | 2 | 27 | -2 | ·
O=C(Nc1cccc2ncccc12)c1cccc(Br)c1 | · | · | 1 | -4 | 1 | · | ·
CC(OC(=O)/C=C/c1ccccc1)C(=O)Nc1ccc2c(c1)OCCO2 (stereo unspecified) | 0 | 4 | 12 | 3 | 3 | -1 | ·
O=C(CCN1C(=O)/C(=C/c2ccc(F)cc2)SC1=S)NNC(=O)c1ccncc1 | -7 | -7 | 9 | 9 | 1 | -2 | ·
COc1ccc(NS(=O)(=O)c2ccc3c(c2)[C@H]2C=CC[C@H]2[C@@H](c2ccc(C(=O)O)cc2)N3)cc1 | -11 | 74* | 46* | 31* | 68* | -8 | 66*
CC(=O)N1CCN(C(=O)COc2ccccc2C(=O)Nc2ccccc2)CC1 | 9 | 3 | 0 | 3 | -2 | 5 | ·
O=[N+]([O-])c1ccccc1NC(=S)N/N=C/c1ccc(O)c(O)c1 | -10 | 59* | 24 | 5 | 49* | -15 | 64*
CCc1cc(=O)oc2cc(C)c(CN3CCCCC3)c(O)c12 | -2 | 47* | 4 | 0 | 5 | -9 | 9
S=c1[nH]nc(-c2cc(-c3ccccc3)n[nH]2)n1/N=C/c1ccc(Br)s1 | -5 | 54* | 14 | 10 | 27 | -6 | 70*
Cc1cccc(-n2cc(-c3ccccc3)c3c(NN4CCOCC4)ncnc32)c1 | -2 | 75* | -3 | 0 | -1 | 1 | 12
CC(=O)c1cccc(NC(=O)C(OC(=O)/C=C/c2ccc3c(c2)OCO3)c2ccccc2)c1 (stereo unspecified) | -61 | -17 | -13 | -12 | -32 | -33 | ·
Cc1ccccc1N/N=C/c1sc(=O)n(Cc2cccc(C(=O)O)c2)c1Cl | 9 | 35* | 10 | 9 | 10 | 7 | 25*
Cc1nc(S(=O)(=O)Nc2ccccc2C(=O)NCC2CC2)cn1C | -2 | 1 | 2 | 1 | 1 | -1 | ·
CCCC1=Nc2cc(C(=O)NCCCN3CCN(C)CC3)ccc2Sc2ccccc21 | 0 | 34* | 6 | 3 | -4 | 0 | 6
O=C(N/N=C/c1cc(Br)ccc1O)C(c1ccncc1)N1CCOCC1 (stereo unspecified) | 7 | 7 | 12 | -3 | 10 | -1 | ·
CCOC(=O)C1CCCN(C(=O)c2cc(-c3ccncc3)nc3ccccc23)C1 (stereo unspecified) | -1 | 4 | 6 | 2 | 2 | -1 | ·
CCC(NC(=O)NNC(N)=S)(C(F)(F)F)C(F)(F)F | 0 | 7 | 3 | 6 | 2 | 1 | ·
O=C(Nc1ccc(S(=O)(=O)N2CCOCC2)cc1)c1ccco1 | 1 | 2 | 13 | 2 | 5 | 4 | ·

Screens as filed in PubChem BioAssay.
